Compound activity (PubChem BioAssay)
Sampled rows, rich in hits. Any-hit rate of the full collection: about 3.6%.
D1 potentiator = Potentiators of Human D1 Dopamine Receptor: qHTS; HEK293 TREx D1 cells, calcium flux, dopamine EC20 potentiation; 360,000 tested, 0.036% active; potentiation, % at 10 µM; in the data active = potentiation above about 30%
LDHA inh = qHTS assay for inhibitors of human lactate dehydrogenase; activity change, % (values are at about 110 or 230 µM); purified LDHA, NADH/diaphorase-resazurin fluorescence; hits give low values; 480,000 tested, 0.15% active; L-lactate dehydrogenase A chain (Homo sapiens), P00338; in the data active = activity change below about -30%; inconclusive = mostly about -25% to -30%
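Enzyme activity of human lactate dehydrogenase 5 (2 nM; 0.06 mM NADH, 0.2 mM pyruvate, 5 min, RT) is measured via a resazurin/diaphorase fluorescence readout of residual NADH.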
D1 agonist = Allosteric Agonists of the Human D1 Dopamine Receptor: qHTS; HEK293 T-REx D1 cells, calcium flux, agonist mode; D(1A) dopamine receptor (Homo sapiens), P21728; AID 504660, 2011; 360,000 tested, 1% active; activation, % at 2 µM
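Agonism was scored from calcium flux recorded over 180 s (1 read/s) after pintool compound addition, following a 10-cycle baseline. Cells were inducible force-coupled HEK293 TREx D1, plated overnight at 30 C and loaded with no-wash calcium dye.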
D1 antag = Antagonist of Human D 1 Dopamine Receptor: qHTS. D(1A) dopamine receptor (Homo sapiens), P21728. HEK293 TREx D1 cells, calcium flux, dopamine EC80; hits give low values. activity change, negative = inhibition, % at 10 µM. 360,000 tested, 3.2% active; in the data active = activity change below about -30%
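Kinetic fluorescence of a calcium dye serves as the read-out. D1-expressing Hek293 Trex cells, induced overnight at 30 C, are exposed to compound for 180 s before an EC80 dopamine addition, then read 180 s further.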
TRHR ag = qHTS for Small Molecule Agonists and Allosteric Enhancers of Human TRH Receptor: Primary Screen for Agonists. TRHR cells, calcium flux fluo-8, FDSS agonist mode. AID 493084, 2011. activation, % at 2 µM. 360,000 tested, 0.18% active. Thyrotropin-releasing hormone receptor (Homo sapiens), P34981
Target sequence (P34981 whole entry, looked up): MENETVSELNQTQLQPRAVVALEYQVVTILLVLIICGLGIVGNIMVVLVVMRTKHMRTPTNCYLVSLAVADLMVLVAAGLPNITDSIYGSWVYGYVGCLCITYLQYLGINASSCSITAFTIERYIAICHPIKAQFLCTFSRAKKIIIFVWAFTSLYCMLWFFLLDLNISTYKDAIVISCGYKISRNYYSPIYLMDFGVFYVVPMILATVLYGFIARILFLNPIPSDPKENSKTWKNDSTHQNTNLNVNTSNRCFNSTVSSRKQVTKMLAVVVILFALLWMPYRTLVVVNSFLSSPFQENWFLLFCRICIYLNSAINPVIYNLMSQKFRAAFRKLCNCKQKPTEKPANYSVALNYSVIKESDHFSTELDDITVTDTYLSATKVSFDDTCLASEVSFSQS
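TRHR-expressing cells, plated overnight in medium with 10% serum, were loaded with fluo-8 calcium dye at room temperature. After a 10 s baseline, library compound was pin-added and calcium release was recorded kinetically (ex 480/em 530) as agonist response.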
TRHR PAM = qHTS for Small Molecule Agonists and Allosteric Enhancers of Human TRH Receptor: Primary Screen for Enhancers; TRHR cells, fluo-8 calcium fluorescence, EC20 TRH enhancement; enhancement, % at 2 µM; 360,000 tested, 0.66% active; Thyrotropin-releasing hormone receptor (Homo sapiens), P34981; AID 493056, 2011; in the data active = enhancement above about 30%
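TRHR-expressing cells loaded with fluo-8 calcium dye were read kinetically (ex 480/em 530) during compound addition, then stimulated with an EC20 of TRH (10 nM final). Enhancement of the Gq-mediated intracellular calcium response was scored.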
Large screens that a line does not name were inactive. Rule as the data show it, unless noted: active = activation above about 30%; inactive = the rest.

CCN(C(=O)CSc1nc2ccccc2[nH]1)c1ccccc1	none
COc1ccccc1-c1cc(=O)c2cc(NS(=O)(=O)c3ccc(Cl)cc3)ccc2o1	none (no result: D1 potentiator, D1 agonist, D1 antag, TRHR ag, TRHR PAM)
CCOC(=O)c1cnc2ccc(Cl)cc2c1Nc1ccc(OCC)cc1	D1 antag -58
FC(F)(F)c1cc(-c2cccs2)nc2sc3ccccc3c12	none (no result: D1 potentiator, D1 agonist, D1 antag, TRHR ag, TRHR PAM)
CCCOc1ccc(-c2nn(-c3ccccc3)cc2/C=C2\SC(N)=NC2=O)cc1C	D1 antag -74
N#Cc1ccc(CSC2=NCCN2)cc1	none
O=C(C1Cc2ccccc2S1)N(Cc1ccc(C(F)(F)F)cc1)C1CC1 (stereo unspecified)	none (no result: D1 potentiator, D1 agonist, D1 antag, TRHR ag, TRHR PAM)
O=C(Nc1cc(=O)[nH]c2nc(CCc3ccccc3)nn12)c1ccccc1Cl	none (no result: D1 potentiator, D1 agonist, D1 antag, TRHR ag, TRHR PAM)
CC(=O)Oc1cccc(-c2nc3ccccc3c(=O)o2)c1	none
CN(CC(=O)Nc1ccc(OC(F)(F)F)cc1)C(=O)/C=C/c1cc2c(cc1[N+](=O)[O-])OCO2	D1 antag -49
OC1CCN(Cc2csc(-c3ccccc3)n2)CC1	none (no result: D1 potentiator, D1 agonist, D1 antag, TRHR ag, TRHR PAM)
O=C(OCc1cccc2cccnc12)c1ccccn1	none (no result: D1 potentiator, D1 agonist, D1 antag, TRHR ag, TRHR PAM)
COc1ccc(NS(=O)(=O)c2ccc(N3CCOCC3)c(N)c2)cc1	D1 antag -32
COc1cc(Cl)c(NC(=O)CCS(=O)(=O)c2ccc3c(c2)NC(=O)CO3)c(OC)c1	TRHR PAM 31
Cn1c(=O)n(C)c2cc(NS(=O)(=O)c3ccc4c(c3)CCCC4)ccc21	D1 antag -34
CC(C)CCNC(=O)C1CC(c2cccc(F)c2)=NO1 (stereo unspecified)	none
CC(C)(C)S(=O)N1Cc2cc(C(=O)O)nc(-c3cccc(-c4cc5ccccc5o4)c3)c2[C@H]1CCO (stereo partly specified)	LDHA inh -32 (no result: D1 potentiator, D1 agonist, D1 antag, TRHR ag, TRHR PAM)
CCNC(=S)Nc1ccc(Cl)c(C(F)(F)F)c1	D1 antag -32
CCn1c(SCC(=O)N(C)CC(=O)Nc2cccc(OC)c2)nnc1-c1ccco1	none
COc1ccc(OC)c2c1C(=O)c1ccccc1C2=O	D1 agonist 31, TRHR ag 35
COc1ccc(C(=O)n2nc(-c3ccco3)nc2N)cc1OC	none
CC1CCCN(CCCNC(=O)c2ccc3c(c2)N(Cc2ccc(F)cc2)C(=O)c2ccccc2S3=O)C1 (stereo unspecified)	D1 agonist 39
CCOC(=O)c1sc(NC2CCCC2)nc1C(F)(F)F	none (no result: D1 potentiator, D1 agonist, D1 antag, TRHR ag, TRHR PAM)
CN(C)c1ccc(/C=C(/C#N)C(=O)NCc2ccccc2)o1	D1 agonist 102, TRHR ag 43
ClCC(Cl)C[n+]1cccc2ccccc21 (stereo unspecified)	LDHA inh -47 (no result: D1 potentiator, D1 agonist, D1 antag, TRHR ag, TRHR PAM)
COc1cc(OC)c(NC(=O)Cn2nc(Cc3ccncc3)c3ccccc3c2=O)cc1Cl	none (no result: D1 potentiator, D1 agonist, D1 antag, TRHR ag, TRHR PAM)
CC(CC(=O)Nc1cccc(S(=O)(=O)N2CCCCC2)c1)c1ccccc1 (stereo unspecified)	none
CCSc1nnc(NC(=O)NCC(F)(F)F)s1	TRHR PAM 34
Cc1ccc(C)c(-c2csc(-c3ccccc3)n2)c1	none (no result: D1 potentiator, D1 agonist, D1 antag, TRHR ag, TRHR PAM)
Oc1[nH]c2ccccc2c1N=NC(=S)NCC1CCCO1 (stereo unspecified)	D1 antag -45
CCOc1ccc(S(=O)(=O)n2nnc3ccccc32)cc1C	none
CCN1CCN(S(=O)(=O)c2ccc(OC)c(NC(=O)c3ccccc3)c2)CC1	D1 antag -48
CC(C)N1CCC(CNC(=O)c2cc3ccccc3n2C)C1 (stereo unspecified)	none (no result: D1 potentiator, D1 agonist, D1 antag, TRHR ag, TRHR PAM)
COC(=O)c1cc(S(=O)(=O)NCc2ccccc2OC)cn1C	D1 antag -48
